40 compounds from PubChem BioAssay (Tox21) can be followed below.

Structures are written as SMILES. Records with an inconclusive call do not appear. The source made the active and inactive calls. Calls follow the shape of the dose curve; as a rule, active = well fitted activation curve with a large enough effect in the signal ratio in the repeat runs, with a control signal flat (not every such curve was filed as active); inconclusive = weak or mixed curves; inactive = flat fitted curve, though single readings scatter; the % refers to the signal ratio.
% is scaled to controls: 0 for no effect and ±100 for the full control effect.

This assay can be described thus: qHTS assay for small molecule activators of the heat shock response signaling pathway (AID 743210). The note with it: HeLa HSE-bla reporter, beta-lactamase ratio, 5 h; series mostly up to 62.6 µM. The source says: U.S. Tox21 Program National Center for Advancing Translational Sciences [NCATS] NIH Chemical Genomics Center [NCGC] U.S. Environmental Protection Agency [EPA] National Institutes of Environmental Health Sciences [NIEHS] National Toxicology Program [NTP] U.S. Food and Drug Administration [FDA] Tox21 Assay Overview: Various chemicals, environmental and physiological stress conditions may lead to the activation of heat shock response/ unfolded protein response (HSR/UPR). There are three heat shock transcription factors (HSFs) (HSF-1, -2, and -4) mediating transcriptional regulation of the human HSR. To identify the compounds that activate HSR signaling, HSE-bla HeLa cell line (Invitrogen, Carlsbad, CA, USA) containing a beta-lactamase reporter gene under the control of the heat shock response elements was used to screen the Tox21 10K compound library.
Tox21 Assay Protocol Summary: The CellSensor HSE-bla HeLa cells (Invitrogen, Carlsbad, CA, USA) were dispensed at 1500 cells/6uL/well into 1536-well black wall/clear bottom plates using a Multidrop combi (Thermo Fisher Scientific, Waltham, MA) dispenser. After the assay plates were incubated at 37 C and 5% CO2 overnight, 23 nL of compounds dissolved in DMSO, positive controls or DMSO only was transferred to the assay plate by a Pintool station (Kalypsys, San Diego, CA). The plates were incubated at 37 C for 5 h. After 1 uL of LiveBLAzerTM B/G FRET substrate was added using a Flying Reagent Dispenser (Beckman Coulter, Indianapolis, IN, USA), the plates were incubated at room temperature for 2.5 h, and fluorescence intensity was measured by an Envision plate reader (PerkinElmer, Shelton, CT).
(In general: qHTS replaces the single test concentration by a dilution series.)
`CC1(C)[C@H]2CC[C@](C)(C2)[C@H]1O`: the result was inactive.

Consider `CNCCS(=O)(=O)O`, for which the result was inactive. Still for that read-out and setting: as for `CC(=O)OC1CCCCC1C(C)(C)C` (stereo not given), the entry is “inactive”; as for `CN1CCOC(c2ccccc2)c2ccccc2C1` (stereo not given), “inactive”. The same measure, in the same setting: the value for `O=C(CN1CCNCC1)NC1CCCCC1` was “inactive”; that for `COc1nc(N)nc2nc[nH]c12` was “inactive”.

As for `CC(CO)(CO)CO`, the result was inactive. On to `CC(C)OC(=O)CCC(=O)OC(C)C`, for which the result was inactive. Turning to `CC12CCC(C1)C(C)(C)C2O` (stereo not given), the outcome was inactive. Take `C=C(C)[C@@H]1CC=C(C)C(=O)C1`: the result was inactive. Still for that read-out and setting: as for `[O]=[Mo](=[O])=[O]`, the entry is “inactive”; as for `CCCCC1CCC(O)CC1` (stereo not given), “inactive”. With `c1ccc(-c2nn[nH]n2)cc1`, the result was inactive. On the same count and under the same terms, as for `CO[C@@]1(NC(=O)Cc2cccs2)C(=O)N2C(C(=O)O)=C(COC(N)=O)CS[C@@H]21`, the entry is “inactive”; as for `CCCCCC/C=C/C(=O)OC`, “inactive”.

On to `O=C=NCC1CCCC(CN=C=O)C1` (stereo not given), for which the result was inactive. Take `c1ccc(B(c2ccccc2)c2ccccc2)cc1`: the result was inactive. Still for that read-out and setting: as for `CC(S)C(C)S` (stereo not given), the entry is “inactive”. Turning to `CC/C=C\CCOC(=O)c1ccccc1O`, the outcome was inactive.

As to `C=C(C)C1CC=C(C)C(=O)C1` (stereo not given), the outcome was inactive. For the compound `CCCCOC(=O)[C@H](C)O`, the outcome was inactive. Still for that read-out and setting: as for `CC(C)C1OCCN1CCOC(=O)NCCCCCCNC(=O)OCCN1CCOC1C(C)C` (stereo not given), the entry is “inactive”; as for `CC(=O)CC(=O)OC(C)(C)C`, “inactive”. As for `CCC/C=C(\C=O)CC`, the result was inactive. Still for that read-out and setting: the value for `C/C=C(\C)C(C)=O` was “inactive”; that for `CCCCCCCCCOC(=O)c1ccccc1C(=O)OCCCCCCCCC` was “inactive”. Take `O=C1c2ccccc2C(=O)c2cc(Cl)ccc21`: the activation was -0.0238% [at 5.95 µM] (inactive). As for `CC1(C)Cc2cccc(N)c2O1`, the outcome was inactive. The same measure, in the same setting: the value for `CC1OCCC1=O` (stereo not given) was “inactive”; that for `CC1(C)O[C@H]2CC(=O)OC[C@]23[C@H]2CC[C@@]4(C)[C@H](c5ccoc5)OC(=O)[C@H]5O[C@]54[C@]2(C)C(=O)C[C@@H]13` was “inactive”; that for `CCCCCCCCCOC(=O)CCCCC(=O)OCCCCCCC` was “inactive”. Same read-out and setting: as for `CC(C)(C)NC[C@H](O)COc1cccc2c1CCCC2=O`, the entry is “inactive”; as for `CN1C[C@@H]2C[C@H]1CN2c1cc2c(cc1F)c(=O)c(C(=O)O)cn2C1CC1`, “inactive”.

In the case of `CC(=O)O[Si](C)(OC(C)=O)OC(C)=O`, the outcome was inactive. On to `Cc1c(NC(=O)c2cccnc2)c(=O)n(-c2ccccc2)n1C`, for which the outcome was inactive. As for `C=CCN1C[C@H](C(=O)N(CCCN(C)C)C(=O)NCC)C[C@@H]2c3cccc4[nH]cc(c34)C[C@H]21`, the outcome was inactive.

`CCOCCOCC`: the result was inactive. The same measure, in the same setting: as for `OCCN1CCOCC1`, the entry is “inactive”; as for `CC1c2ccccc2CN1NC(=O)c1ccc(Cl)c(S(N)(=O)=O)c1` (stereo not given), “inactive”. Consider `CC(=O)Nc1ccc(OC(=O)c2ccccc2OC(C)=O)cc1`, for which the result was inactive.
